23 molecules from PubChem BioAssay (NCATS) can be followed below.

Records with an inconclusive call do not appear. Unmarked numbers belong to inactive results. Calls follow the shape of the dose curve; as a rule, active = well fitted inhibition curve with a large enough effect; inconclusive = small, poorly fitted or top-dose-only effect; inactive = flat fitted curve, though single readings scatter.

For the experiment, the system named is Zika virus NS2B-NS3 protease. The experiment can be described thus: Primary screen GU AMC qHTS for Zika virus inhibitors (AID 1347154).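 Also: 0% = no-inhibitor control and -100% = no-enzyme control; nearly all actives have a fitted effect of over 70% in size.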 To be noted: Zika NS2B-NS3 unlinked protease, AMC fluorogenic substrate; series mostly up to 54.1 µM; activity change, negative = inhibition: at the top concentration. The gist of the method:
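Fluorogenic AMC-substrate cleavage by noncovalent NS2B-NS3 protease complex (25 nM, pH 8.0 Tris buffer with Tween 20) followed for 15 minutes at room temperature (~20% conversion). Percent inhibition from ex340/em450 signal change, fitted by 4-parameter Hill equation.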
(In general: Quantitative high-throughput screening tests each substance at several concentrations.)
Regarding `O=C1CSC(=O)N1C(CCc1ccncc1)COc1ccc(-c2cccc([N+](=O)[O-])c2)cc1` (stereo not drawn), the “activity change, negative = inhibition” value was 20.1%.

Turning to `Cc1cn([C@@H]2O[C@H](CO)[C@@H](O)[C@H]2F)c(=O)[nH]c1=O`, the “activity change, negative = inhibition” value is -9.56%.

As to `CC(C=CC=C(C)C=CC1=C(C)CCCC1(C)C)=CC=CC=C(C)C=CC=C(C)C=CC1=C(C)CCCC1(C)C`, the “activity change, negative = inhibition” value is -15.5%.

As to `OCCN1C[C@H](O)[C@@H](O)[C@H](O)[C@@H]1CO`, the “activity change, negative = inhibition” value is 30.2%.

For the molecule `Cn1cc(C2=C(c3c4n(c5ccccc35)CCC(CN)C4)C(=O)NC2=O)c2ccccc21` (stereo not drawn), the “activity change, negative = inhibition” value is 6.99%.

Take `COc1cc(OC)c(NC(=O)Nc2cc(C)on2)cc1Cl`: the “activity change, negative = inhibition” value is 9.6%.

On to `CCCCCN=C(N)NN=Cc1c[nH]c2ccc(OC)cc12`, for which the “activity change, negative = inhibition” value is -1.37%.

As for `c1coc(CNc2ncnc3nc[nH]c23)c1`, the “activity change, negative = inhibition” value was 3.86%.

Take `COc1cc(C(=O)NC2CCN(C)CC2)ccc1Nc1ncc2c(n1)N(C1CCCC1)CCC(=O)N2C(C)C`: the “activity change, negative = inhibition” value was -0.39%.

With `N=c1ccn2c(n1)O[C@H]1[C@@H](O)[C@@H](CO)O[C@H]12`, the “activity change, negative = inhibition” value is 6.59%.

Consider `C[C@H](NCc1ccc(OCc2cccc(F)c2)cc1)C(N)=O`, for which the “activity change, negative = inhibition” value is 1.87%.

Consider `O=C(Nc1cccc(Nc2ncc(Br)c(NCCc3cnc[nH]3)n2)c1)N1CCCC1`, for which the “activity change, negative = inhibition” value is 3.32%.

Take `COc1cc2c(Nc3ccc(Cl)c(Cl)c3F)ncnc2cc1OCC1C[C@@H]2CN(C)C[C@H]2C1`: the “activity change, negative = inhibition” value is -1.3%.

`O=C(O)CCCCCC(=O)NN=C1CCCC1`: the “activity change, negative = inhibition” value is -1.69%.

Regarding `C#C[C@]1(O)CC[C@@H]2[C@@H]3CCC4=CC(=O)CC[C@@H]4[C@H]3CC[C@@]21CC`, the “activity change, negative = inhibition” value is -6.9%.

As for `Cc1cc(C(=O)NOCCO)c(Nc2ccc(I)cc2F)n(C)c1=O`, the “activity change, negative = inhibition” value is -0.225%.

With `C[C@@]12C[C@@]3(O)O[C@@H](O1)[C@]1(COC(=O)c4ccccc4)[C@@H]3C[C@@]12O[C@@H]1O[C@H](CO)[C@@H](O)[C@H](O)[C@@H]1O`, the “activity change, negative = inhibition” value was 6.27%.

With `O=C(O)[C@H](CC(=O)N1C[C@@H]2CCCC[C@H]2C1)Cc1ccccc1`, the “activity change, negative = inhibition” value is 20.5%.

As to `CN1CCCN(C(=O)c2cccc(-c3ccc(C=C4C(=O)Nc5ccc(Cl)cc54)o3)c2)CC1`, the “activity change, negative = inhibition” value is -11.2%.

Take `Nc1ccn(C[C@@H](CO)OCP(=O)(O)O)c(=O)n1`: the “activity change, negative = inhibition” value is 8.48% [at 25.8 µM].

In the case of `COc1cc(OC)cc(-c2ccc3ncc4ccc(=O)n(-c5ccc(N6CCNCC6)c(C(F)(F)F)c5)c4c3c2)c1`, the “activity change, negative = inhibition” value is 2.52%.

Take `C=CC(=O)Nc1cc(NC(=O)c2ccc(C)c(NC(=O)c3ccno3)c2)cc(C(F)(F)F)c1`: the “activity change, negative = inhibition” value is 2.6%.

On to `COc1ccc(CCC(=O)c2c(O)cc(O[C@@H]3O[C@H](CO)[C@@H](O)[C@H](O)[C@@H]3O[C@@H]3O[C@@H](C)[C@H](O)[C@@H](O)[C@@H]3O)cc2O)cc1O`, for which the “activity change, negative = inhibition” value is -1.15%.
